In article PMC9574860, “Chemical Toolkit for PARK7: Potent, Selective, and High-Throughput” (Journal of Medicinal Chemistry, 2022) one finds Inhibition % data, which are given here for 138 molecules.

Screen size: about 7,900 compounds; about 400 (5.1%) showed an effect of 50% or more. The list comes from a sample in which strong results are over-represented; it also holds similar structures and randomly drawn compounds.

Parkinson's disease protein 7 (PARK7/DJ1), sequence (Q99497 whole entry, looked up, the tested form may be a part): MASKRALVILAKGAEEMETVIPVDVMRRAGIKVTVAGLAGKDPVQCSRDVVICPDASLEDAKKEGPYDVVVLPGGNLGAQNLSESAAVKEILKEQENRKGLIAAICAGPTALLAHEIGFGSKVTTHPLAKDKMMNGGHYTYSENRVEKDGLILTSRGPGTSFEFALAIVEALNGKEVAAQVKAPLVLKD

For this assay, the target named is Parkinson's disease protein 7 (PARK7/DJ1) (human, UniProt Q99497). In words: primary screen, percent inhibition; read as competition with a fluorescent probe by fluorescence polarization; higher = more effect of the substance. As to conditions: 100 µM. An outline of the steps:
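Covalent fragments at 100 μM final were incubated 2 h with 0.2 μM PARK7, then 20 nM probe JYQ-107 added for a further 2 h. Fluorescence polarization read at 480/520 nm; relative FP loss versus reference controls gave remaining enzyme activity.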
On to `C#CCN(c1cnc(C#N)cn1)C1CCCC1`, for which the Inhibition % is 1.73%. With `C=CC(=O)N1CCC(c2ccc(C)nc2)CC1`, the Inhibition % is recorded as 4.08%. For the molecule `Cc1nn(C)c(Cl)c1C=CC(=O)N1CCC(N)C1.Cl` (stereo not drawn), the Inhibition % is 17.1%.

In the case of `NC(=O)C1CCCCN1C(=O)CCl` (stereo not drawn), the Inhibition % stood at 12.3%. As for `O=C(CCl)Nc1cccc(Oc2ccccc2)c1`, the Inhibition % came to 55.6%. For `C=CC(=O)N1CCCCC1c1nc2ccccc2o1` (stereo not drawn) the value was 7.43%; for `C=CC(=O)NCCc1nc2ccc(F)cc2n1C`, 3.72%; for `Cc1cccc(NC(=O)CCl)c1`, 8.99%. For `COC1CCN(c2nc(C#N)ccc2C)CC1`, the Inhibition % was 71.3%. Next, `O=C(CCl)NC(=O)OCc1ccccc1`: 33.1%; `C=CC(=O)N1CCC(Oc2cccnc2N2CCCC2)C1` (stereo not drawn): 13.2%.

For the molecule `CC(=O)N(C)Cc1ccc(C(=O)CCl)cc1`, the Inhibition % stood at 79.8%. Consider `O=C(CCl)NCc1ccc(C(=O)N2CCCC2)cc1`, for which the Inhibition % was 4.96%.

`O=C(CCl)NC(=O)c1ccco1`: the Inhibition % amounted to 22.8%. Regarding `O=C(CCl)Nc1ccc(S(=O)(=O)C(F)F)cc1`, the Inhibition % is on record as 65.8%. Next, `C=CC(=O)N(C)Cc1cnc(N(C)C)nc1`: 5.02%.

`O=c1[nH]c(=O)n(C2CC2)c2nc(C3CC3)nc(S)c12`: the Inhibition % turned out to be 3.15%.

`COc1cc(C=C(C#N)C(N)=O)cc(Cl)c1OC(C)C`: the Inhibition % was found to be 7.72%. `CCC(C)c1ccccc1NC(=O)CCl` (stereo not drawn): the Inhibition % worked out at 16.8%. As for `C=CC(=O)Nc1cn(C)nc1C(C)C`, the Inhibition % was found to be 8.9%. Next, `CC1(C)OB(c2ccc(N)c(F)c2)OC1(C)C`: 1.59%; `C=CC(=O)Nc1ccccc1CN1CCOCC1`: 8.41%; `COc1ccccc1CN(C)C(=O)CCl`: 98.6%. For `CC1(C)OB(c2cccc(S(N)(=O)=O)c2)OC1(C)C`, the Inhibition % came out at 2.2%. Next, `O=C(CCl)NC(=O)c1ccc(Cl)cc1`: 19.6%; `COc1ccc(F)cc1S(=O)(=O)n1ccnc1C`: 3.76%; `CC(=O)Nc1c(C)cc(C)c(C(=O)CCl)c1C`: 14%.

For `CC1(C)OB(c2cc(Cl)cc(Cl)c2)OC1(C)C`, the Inhibition % is 81%. As for `COc1nc(C)ccc1C(=O)Nc1cccc(S(=O)(=O)F)c1`, the Inhibition % was 11.7%.

As to `CCN(Cc1ccc(Br)s1)C(=O)CCl`, the Inhibition % is 12.9%. For `CC(=O)c1ccccc1NC(=O)CCl` the value was 19%; for `N#Cc1cccc(F)n1`, 4.58%. As to `C=CC(=O)Nc1nc(COC)cs1`, the Inhibition % is listed as 8.35%. Next, `CN(CC(=O)Nc1ccc(Cl)cc1)C(=O)CCl`: 75.9%; `O=C(c1cccs1)N1CCC(S(=O)(=O)F)CC1`: 10.8%. For `O=C(CCl)Nc1ccccc1C(=O)Nc1ccccc1` the value was 10.5%; for `COc1ccc(OC)c(C(=O)CCl)c1`, 11.8%; for `CN(Cc1cc(Cl)cc(Cl)c1)C(=O)CCl`, 32.4%. On to `COc1cc(C=C(C#N)C(=O)NC(C)C)cc(Cl)c1O`, for which the Inhibition % is -0.272%.

With `Cc1cc(NC(=O)CCl)n(-c2ccccc2)n1`, the Inhibition % was found to be 29.6%. For `Cc1nc2c(C(=O)Nc3cccc(S(=O)(=O)F)c3)cccc2o1` the value was 43.6%. Next, `COC1CCN(c2nc(C#N)c(Cl)s2)CC1`: 7.16%; `N#CSc1ccc(NC(=O)CCl)c(Cl)c1`: 55.8%. In the case of `O=C(CCl)c1ccoc1`, the Inhibition % turned out to be 76.6%. Next, `CC(C)NC(=O)C(C#N)=Cc1ccccc1Cl`: 6.2%; `CC(C)n1ccnc1C(=O)CCl`: 48.7%; `C=CC(=O)NCCN1C(=O)CNC1=O`: 12.9%. On to `O=S(=O)(Oc1ccccc1C(F)(F)F)c1c[nH]cn1`, for which the Inhibition % came to 10.4%. For `Cc1ccc(C(=O)CCl)cc1` the value was 32.3%. For `Nc1nccnc1S` the value was 26.8%; for `CC1CC(N2CCN(C)c3ccccc3C2)C(=O)O1` (stereo not drawn), 0.987%. In the case of `CC=C(C#N)c1ccc2c(c1)OCO2`, the Inhibition % turned out to be 12.1%. Next, `CS(=O)(=O)Nc1ccc(B(O)O)cc1`: 9.91%. For `O=C(CCl)N1CC=C(c2c[nH]c3ccccc23)CC1` the value was 51.5%; for `N#Cc1cc(C(=O)O)ccn1`, 4.99%; for `O=C(CCl)Nc1ccc(S(=O)(=O)N2CCOCC2)cc1`, 87.4%.

Regarding `O=C(CCl)NC(=O)Nc1ccc2c(c1)OCO2`, the Inhibition % was 1.46%. Next, `N#Cc1ccc(Cl)c(Cl)n1`: 5.12%; `C=CC(=O)NCC1CCC2(CCCC2)O1` (stereo not drawn): 4.84%; `C=CC(=O)N1CCCCC1CS(C)(=O)=O` (stereo not drawn): 5.69%. As for `O=S(=O)(F)c1ccc(Br)cc1`, the Inhibition % came out at 13.2%. Turning to `O=c1[nH]c(-c2ccc(S(=O)(=O)F)cc2)nc2sc3c(c12)CCC3`, the Inhibition % amounted to 15.9%. In the case of `CC1(C)OB(c2ccnc3c(O)cccc23)OC1(C)C`, the Inhibition % amounted to 22.4%.

`C=CC(=O)N(C)C1CCCc2cccnc21` (stereo not drawn): the Inhibition % was 7.75%. Next, `O=C(CCl)c1ccc(F)cc1F`: 18.5%; `C=CC(=O)N1CC(c2ccccc2)C1`: 12.4%; `C=CC(=O)Nc1cnn2ccccc12`: 97%. As to `CCN1CCN(c2oc(-c3ccco3)nc2C#N)CC1`, the Inhibition % amounted to 9.73%.

In the case of `CC1(C2CC2)CCN(c2cncc(C#N)n2)CC1`, the Inhibition % is 6.7%. Next, `N#Cc1ncccc1O`: 23.2%; `CC1(S(=O)(=O)NC2CN(c3ccc(F)cc3)C2=O)CC1` (stereo not drawn): 10.3%; `O=C(CCl)NCCc1ccc(Cl)cc1Cl`: 23.1%. Next, `Cc1ccc(C=CC(=O)N2CC(=O)Nc3ccccc32)o1`: 15.2%. Next, `C=CC(=O)Nc1cccc(C(F)F)c1`: 6.09%. Turning to `O=C(CCl)Nc1ccc2c(c1)oc1ccccc12`, the Inhibition % is reported as 62.9%.

Consider `O=C(C1CCOCC1)N1CCCC(S(=O)(=O)F)C1` (stereo not drawn), for which the Inhibition % is 8.98%. For the molecule `C#CCN1CCN(c2oc(-c3ccco3)nc2C#N)CC1`, the Inhibition % is listed as 53.7%. Next, `O=C(CCCl)Nc1ccc(Cl)cc1`: 9.16%.

On to `C=CC(=O)NCCN(C)C1CCCCC1`, for which the Inhibition % is 10.8%. Next, `O=C(CCl)Nc1ccc(F)c(F)c1`: 25.9%; `O=C(Cc1ccccc1Cl)N1CCCCC1C1OCCO1` (stereo not drawn): 14.3%. For the molecule `CCN(C(=O)CCl)C1CCCCC1`, the Inhibition % is recorded as 9.37%. With `N#Cc1nccn1Cc1cccc(F)c1F`, the Inhibition % is given as 4.63%.

As to `Cc1nc(C)c(C(=O)CCl)o1`, the Inhibition % is given as 95.2%.

With `N#Cc1nc(-c2ccc(Cl)c(Cl)c2)oc1N`, the Inhibition % was 5.93%. Consider `CC1CC(N2CCCCC2Cn2cncn2)C(=O)O1` (stereo not drawn), for which the Inhibition % is on record as 1.57%. Turning to `O=C(CCl)Nc1cc(C(=O)O)cc(C(=O)O)c1`, the Inhibition % came to 1.39%.

For `CN(CCc1nccs1)C(=O)c1cccnc1S`, the Inhibition % is reported as 5.89%. Next, `C=CC(=O)NCC1CCSCC1`: 2.54%. Next, `c1cc(OCC2CO2)c2cc[nH]c2c1` (stereo not drawn): -2.42%.

In the case of `Cc1cc2ncn(CC3CO3)c2cc1C` (stereo not drawn), the Inhibition % stood at 20.8%. As to `CC1=NOC(=O)C1CC(=O)O` (stereo not drawn), the Inhibition % came out at 99%.

`O=C1CCC(CC(=O)Nc2cccc(S(=O)(=O)F)c2)CC1`: the Inhibition % turned out to be 98.3%. Next, `O=C(O)c1cccc(CS)c1`: 30.4%; `O=C1COc2ccc(C(=O)CCl)cc2N1`: 8.16%.

With `CC(F)(F)C1(C(=O)Nc2cccc(S(=O)(=O)F)c2)CC1`, the Inhibition % is reported as 95.7%.

For the molecule `C=CC(=O)NC1CC(OC)C1(C)C` (stereo not drawn), the Inhibition % was -3.29%. For `COC(=O)c1sccc1NC(=O)CCl` the value was 3.83%; for `CCC(NC(=O)CCl)c1ccc(Br)cc1` (stereo not drawn), 5.16%. For `C=CC(=O)NC1CCCN(c2ccc(F)cc2C)C1` (stereo not drawn) the value was 6.65%; for `O=C(CCl)c1ccc(N2CCOC2=O)cc1`, 24.5%; for `O=C(O)c1ccc(NS(=O)(=O)C=Cc2ccccc2)cc1`, 6.88%. On to `CC1CC1C(=O)N1CCC(CS(=O)(=O)F)C1` (stereo not drawn), for which the Inhibition % worked out at 96.8%. Next, `O=C(CCl)c1cnc(N2CCCCC2)s1`: 8.03%; `Cn1cc(S(=O)(=O)Oc2cccc(F)c2)c(=O)n(C)c1=O`: 5.3%.

On to `Cc1noc(C)c1Cn1c(-c2ccccc2)noc1=O`, for which the Inhibition % worked out at 14.3%. Next, `O=C(O)CCN1C(=O)CSC1=O`: 13%. As to `Cn1cccc1C(=O)CCl`, the Inhibition % is 8.03%. For `C=CC(=O)NCc1cc2n(n1)CCCC2` the value was 10.1%.

Turning to `N#CC(=Cc1ccncc1)C(=O)Nc1cccc(Cl)c1`, the Inhibition % stood at 10.5%. Next, `Cc1cccc(C)c1N1C(=O)CN=C1S`: 1.33%; `CC(CC(O)c1ccccc1)NC(=O)c1cccnc1S` (stereo not drawn): 5.61%; `COCCNC(=O)C(C#N)=Cc1c(Cl)cccc1Cl`: 2.17%.

Take `CC(c1ccc(F)cc1)N(C)C(=O)Cn1cnc(C#N)n1` (stereo not drawn): the Inhibition % is on record as 11.3%.

On to `Cc1cc(C(=O)CCl)c(C)n1-c1ncn[nH]1`, for which the Inhibition % is recorded as 60%. In the case of `O=C(CCl)Nc1ccc(SC(F)F)cc1`, the Inhibition % is 100%. For `Cc1cnc2ccccc2c1S(=O)(=O)F`, the Inhibition % was found to be 95.2%. For the molecule `CC(c1nc2ccccc2s1)N(C)C(=O)CCl` (stereo not drawn), the Inhibition % is 97.3%. For `CNC(=O)n1ccnc1` the value was 75.1%. In the case of `O=C(NCC1CCC(O)C1)c1cc(B(O)O)ccc1F` (stereo not drawn), the Inhibition % is 1.49%.

Consider `O=C(CCl)COc1ccc(Cl)cc1`, for which the Inhibition % was 97.8%. For `CC(c1ccc(Cl)cc1)N(C)C(=O)CCl` (stereo not drawn) the value was 98%. Next, `CC(=O)c1ccc(S(=O)(=O)F)cc1`: 34.9%; `C=CC(=O)N1CC(S(=O)(=O)N2CCc3ccccc32)C1`: 3.57%; `COc1ccc(CS)c(OC)c1`: 5.78%.

For `O=C(CCCl)Nc1ccc2c(c1)CCC2`, the Inhibition % was 4.93%. Take `N#CN(CCn1cncn1)c1ccccc1`: the Inhibition % came out at 6.47%. Next, `CCC(C#N)NS(=O)(=O)c1ccc(S(=O)(=O)F)cc1` (stereo not drawn): 31.6%; `COC(=O)c1ccccc1S(=O)(=O)F`: 52.5%.

For the molecule `Cc1cc(S(N)(=O)=O)cc(NC(=O)CCl)c1C`, the Inhibition % came out at 2.37%. As to `C=CC(=O)N1CCC(CCC#N)CC1`, the Inhibition % is 8.36%. Next, `Cc1noc2ncc(S(=O)(=O)OCC(F)(F)F)cc12`: 18.2%; `N#Cc1nc(C2CC2)n[nH]1`: 2.55%; `CN(Cc1cccc(Cl)c1)C(=O)CCl`: 49.6%. Next, `C=CC(=O)N1CCCc2c1nc[nH]c2=O`: 20.2%. Next, `COc1ccc(CN(C)C(=O)CCl)cc1F`: 58.3%. Consider `Cc1ccc(NC(=O)CCl)cc1F`, for which the Inhibition % came to 48.3%. Turning to `CSc1ccccc1NC(=O)CN(C)C(=O)CCl`, the Inhibition % was found to be 34.6%.
